# This is a sample that favours compounds with a hit; in the whole collection about 31% have one here.
# CYP2C9 inhib = inhibitors of human CYP2C9; P11712; CYP2C9 Supersomes, luciferin-H conversion, luminescence; inhibition, % at 5 µM; hit rate 20% among 96,000;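 active means blocking of liver enzyme CYP2C9 beyond about 50% at 5 µM, limit read from the data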
# CYP2C19 activ = increases human CYP2C19 enzyme activity | recombinant CYP2C19, luciferin-H EGE luminescence; hits give high values; 0 = fully inhibited enzyme, 1 = untreated enzyme | activation factor at 5 µM | 96,000 tested, under 10 active;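 active means activation factor of at least 2 at 5 µM in the primary screen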;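 further: 0 = wells with 2.5 mM tranylcypromine and 1 = vehicle-only wells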
# Target sequence (P33261 whole entry, looked up): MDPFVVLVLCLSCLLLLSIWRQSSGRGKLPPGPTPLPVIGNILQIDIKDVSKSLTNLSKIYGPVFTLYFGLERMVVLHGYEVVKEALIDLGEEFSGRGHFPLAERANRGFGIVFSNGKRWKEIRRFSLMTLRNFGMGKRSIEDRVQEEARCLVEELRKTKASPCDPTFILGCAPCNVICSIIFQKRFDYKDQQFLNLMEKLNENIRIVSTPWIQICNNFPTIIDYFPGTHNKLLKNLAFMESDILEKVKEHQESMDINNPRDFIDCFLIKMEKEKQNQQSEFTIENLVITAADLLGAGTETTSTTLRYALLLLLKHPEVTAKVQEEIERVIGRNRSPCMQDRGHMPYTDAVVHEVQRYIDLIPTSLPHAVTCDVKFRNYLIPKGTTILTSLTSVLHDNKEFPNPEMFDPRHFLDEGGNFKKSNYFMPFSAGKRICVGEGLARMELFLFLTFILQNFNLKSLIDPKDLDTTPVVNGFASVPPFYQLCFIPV
# PLAP act = activates human placental alkaline phosphatase; activation fold at 20 µM; purified PLAP enzyme, luminescent substrate read-out; hits give high values; AID 696; hit rate 1.2% among 96,000; in the data active means activation fold above about 2
# CYP2C9 activ = increases human cytochrome P450 2C9 activity; activation factor at 5 µM; recombinant CYP2C9, luciferin-H conversion, luminescence; hits give high values; factor 1 = untreated enzyme, 0 = blocked; hit rate 1.4% among 96,000; AID 1024;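 active means activation factor of 2 or more for CYP2C9 at a 5 µM dose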;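 further: 0 = sulfaphenazole-blocked wells and 1 = vehicle-only wells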
# CYP2C19 inhib = inhibitors of human CYP2C19 | P33261 | CYP2C19 Supersomes, luciferin-H EGE luminescence, 30 min | inhibition, % at 5 µM | hit rate 21% among 96,000 | AID 778;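 active means CYP2C19 inhibition above a set limit at 5 µM in the primary screen, cut at about 50% in these data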;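 further: plate controls were negative control wells for no effect and 2.5 mM tranylcypromine positive control for full effect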
# Numbers without * were called inactive.
SMILES,CYP2C9 inhib,CYP2C19 activ,PLAP act,CYP2C9 activ,CYP2C19 inhib
CN(C)c1cc(-c2ccccc2)nc(N)n1,13.7,0.7,1,0.9,31.8
Cn1c(C(=O)NCc2cccnc2)cc2sc(Cl)cc21,88.8*,0,1.1,0.1,96.7*
CCCS(=O)(=O)N1CCC(C(=O)NCCN(C)Cc2ccccc2)CC1,-2.2,1,0.9,1,-1.9
CCCCc1ccc(S(=O)(=O)NCCc2ccncc2)cc1,67.8*,0,0.8,0.3,99.5*
CCN=C(N/N=C/c1ccc([N+](=O)[O-])cc1)SC,27.1,0.6,0.7,0.7,43.2
COc1ccc(C(c2nnnn2C(C)(C)C)N2CCN(C)CC2)cc1OC (configuration not stated),-6.4,1,1.6,1.1,-4.1
CC(C)(C)NC(=O)COc1ccc(-c2ccccc2)cc1,-18.3,0.9,1.2,1.2,10.0
O=C(CCN1C(=O)c2ccccc2C1=O)N1CCCCCC1,-23.0,1,0.9,1.2,3.9
COc1ccc2c(Cl)c(C(=O)NN)sc2c1,56.5*,0.2,1,0.4,81.7*
O=C(Oc1ccc2ccccc2c1)c1ccccc1,13.7,1,0.8,0.9,-2.6
O=C(CSc1nnc(C2CC2)n1-c1ccccc1)Nc1ccc(N2CCOCC2)cc1,29.9,0.9,1.7,0.7,9.2
COc1ccc(C(=O)Nc2nccs2)cc1OC,8.8,1.1,1.4,0.9,-7.4
CNC(=O)C1CC(=O)N(CCCc2ccccc2)C(=Nc2ccccc2)S1 (configuration not stated),56.3*,0.4,1.5,0.4,64.6*
COc1ccc(-n2c(SCc3ccc(C#N)cc3)nnc2-c2ccccn2)cc1,-4.5,0.9,1.3,1,13.0
CCOC(=O)NCc1ccc2c(c1)cc(C)n2C,1.7,0.7,1.1,1,31.4
Cc1cccc(CSCCNC(=O)c2ccc(N(C)S(=O)(=O)c3ccccc3)cc2)c1,88.8*,0.4,0.9,0.1,60.9*
O=C(Cn1cccc1C(=O)c1ccccc1)NCc1ccccn1,9.6,1,0.9,0.9,3.4
O=C(O)C(Oc1ccc2c3c(c(=O)oc2c1)CCC3)c1ccccc1 (configuration not stated),-11.2,1.2,1.5,1.1,-15.6
O=C(NCCCn1ccnc1)C1CC2CCC1C2 (configuration not stated),74.2*,0,1,0.3,98.0*
Cc1cccc(NC(=O)c2ccc(N(C)C3CCCCC3)c([N+](=O)[O-])c2)n1,19.6,1,1.1,0.8,3.4
O=C(NCCc1c[nH]c2ccccc12)C(F)(F)C(F)F,27.1,0.3,1.1,0.7,72.3*
COc1cccc(OC)c1OCCCc1c(C)n[nH]c1C,-90.3,0.5,1.1,1.9,47.3
CCOC(=O)N1CCN(C(=O)C(NS(=O)(=O)c2cccc3nsnc23)c2ccccc2)CC1 (configuration not stated),72.7*,1.1,1.3,0.3,-8.8
COCCn1c(-c2ccccc2)cnc1N,1.3,1,1.1,1,-2.6
Cc1ccc(C)c(N2CCN(C(=O)C3CCCN(S(=O)(=O)c4cnc[nH]4)C3)CC2)c1 (configuration not stated),0.3,1,1.8,1,-4.5
SMILES,CYP2C9 inhib,CYP2C19 activ,PLAP act,CYP2C9 activ,CYP2C19 inhib
COc1ccc(S(=O)(=O)NCC(=O)N(CC(=O)NCC2CCCO2)c2cc(C)ccc2C)cc1 (configuration not stated),12.0,0.8,1.6,0.9,17.2
Cc1cccc(-c2noc(CN(C(=O)c3ccc(Br)o3)C(C)C)n2)c1,56.1*,0.5,1.1,0.4,45.5
O=C(NCc1cccc(Cl)c1)c1ccc2c(c1)OCO2,9.1,0.5,0.9,0.9,50.2*
CSc1ccc(S(=O)(=O)NCc2ccc(C)cc2)cc1,-62.2,0.1,0.9,1.6,94.9*
Cc1cc(C)c2[nH]c(=O)c(CN(CC3CCCO3)C(=O)C3CCCO3)cc2c1 (configuration not stated),-8.5,1,1.2,1.1,-1.8
NC(=O)c1ccccc1NS(=O)(=O)c1ccc2c(c1)OCCO2,-25.4,0.2,1,1.3,75.9*
CCOC(=O)c1oc2cccc(O)c2c1C,-144.1,0.6,0.9,2.4*,44.6
CN(Cc1ccccc1)C(=O)CCCn1c(=O)[nH]c2cc(Cl)ccc2c1=O,-0.2,0.2,1.1,1,81.9*
O=C(Nc1cccc(Cl)c1)C1CCCN(S(=O)(=O)c2cnc[nH]2)C1 (configuration not stated),95.6*,0,1.3,0,95.2*
CC(C)C[C@H](N)c1nnc(S(=O)(=O)Cc2cccc(F)c2)o1,3.6,0.9,1.3,1,6.3
Cc1ccc2cc(CN(CCN3CCCC3)C(=O)Nc3ccc(F)cc3)c(=O)[nH]c2c1C,5.6,1,1.5,0.9,-3.6
Cc1ccccc1NS(=O)(=O)c1cc(C(=O)N2CCc3ccccc3C2)ccc1C,66.7*,0.5,1.1,0.3,53.6*
Cc1oc2c(c1C(=O)NCCCC(=O)O)CCCC2,5.7,1,1,0.9,-3.2
CCOP(=O)(O)c1ccccc1OCCCCCOc1ccccc1P(=O)(O)OCC,17.6,1,1.3,0.8,0.6
CCOC(=O)COc1c(C=O)cc(Br)cc1OC,-98.3,0.4,1,2*,56.5*
Cc1cc(C)cc(NS(=O)(=O)c2ccc3[nH]cc(C(=O)NCc4ccco4)c(=O)c3c2)c1,64.8*,0.9,0.9,0.4,12.4
CSc1n[nH]c(NCc2cccs2)n1,-8.2,1.1,0.9,1.1,-8.7
Cc1[nH]n(-c2ccccc2)c(=O)c1S(=O)(=O)c1ccccc1,-43.9,0.1,1.2,1.4,88.4*
N#CCC1c2ccccc2CCN1C(=O)Nc1ccc(Cl)cc1 (configuration not stated),33.7,0.5,0.8,0.7,54.6*
COc1ccc(-c2nc(-c3cccc(C)c3)[nH]c(=O)c2C#N)cc1,52.0*,1.1,1.2,0.5,-12.1
Cc1cc(C)cc(N(CC(=O)NCc2cccnc2)S(C)(=O)=O)c1,10.2,0.4,1,0.9,63.6*
CC(=O)c1ccc(NS(=O)(=O)c2ccc(C)cc2)cc1,80.4*,0.2,1.1,0.2,79.7*
COC(=O)CN(c1ccc(C)c(Cl)c1)S(C)(=O)=O,-8.9,0.5,1.4,1.1,54.5*
CCOc1ccccc1C(=O)N1CCCCC1C (configuration not stated),58.0*,0.3,0.9,0.4,68.9*
O=c1[nH]c2c(n(C3CCCCC3)c1=O)CCC2,-31.4,1.1,0.9,1.3,-11.1

# Assay outcomes from PubChem.
